The other results are listed elsewhere or left out. Values without a mark were called inactive. Calls of active or inactive are those of the source.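 Rule for the calls, unless noted: active = activation above the mean of solvent-only control wells plus 3 SD, set per campaign (cut at about 130% in these data); inactive = the rest.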
test: STAT1 signaling activators, confirmation, cell-based, HTS, luciferase reporter (AID 1262;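 active = activation above a set limit carried over from the earlier primary STAT1 screen, cut at about 140% in these data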;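 note: simple ratio to median IFN-gamma plus DMSO wells so 0% means no light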); conditions: NIH 3T3 STAT1-luciferase reporter, IFN-gamma potentiation, luminescence; at 5.7 µM; hits give high values; 100% = IFN-gamma EC80 alone, no compound

SMILES	activation (% of control)
COc1ccc2nc(NC(=O)c3ccc(Br)s3)sc2c1	185% (active)
O=C(Nc1ccc2oc(-c3ccccc3F)nc2c1)c1ccco1	204% (active)
O=C(Nc1ccc2c(c1)CCC2)c1ccc(Br)s1	236% (active)
CN(c1ccc(C(=O)NCCC2=CCCCC2)cc1)S(C)(=O)=O	177% (active)
CC1CN/C(=C\C(=O)c2ccc(Br)cc2)C(=O)N1 (stereo not given)	250% (active)
Cc1ccccc1Nc1nc(N)nc(CSc2ccccc2)n1	220% (active)
CCn1c(/C=C/c2ccc([N+](=O)[O-])o2)nc2ccccc2c1=O	125%
Cc1[nH]n(-c2ccccc2)c(=O)c1/C=N/NC(=O)c1ccoc1C	120%
CCOC(=O)/C(C#N)=C/c1ccc(N2CCCCC2)cc1	155% (active)
Cc1ccc(NC(=O)c2csc3c2CCCC3)cc1	202% (active)
COc1ccc(/C=N/Nc2nc3ccccc3o2)cc1OC	208% (active)
COc1ccc(-c2csc(Cc3nc(O)cs3)n2)cc1	265% (active)
Cc1cccc(NC(=O)Nc2ccc3c(c2)OCO3)n1	192% (active)
CC(=O)Nc1cccc(-c2csc(Nc3cccc(C)n3)n2)c1	241% (active)
c1ccc(Nc2nc(-c3ccncc3)cs2)nc1	243% (active)
O=C(c1cc(-c2cccs2)on1)N1CCCCC1	184% (active)
COc1ccc(/C=N/Nc2nc3ccccc3c(=O)[nH]2)cc1	169% (active)
Cc1nn(-c2ccc([N+](=O)[O-])cc2)c(N)c1-c1ccccc1	207% (active)
COc1ccc(-n2nnnc2-c2nc3ccccc3s2)cc1	214% (active)
Cc1ccc(NC(=O)Nc2ccc3oc(C)nc3c2)cc1	200% (active)

SMILES	activation (% of control)
CC(=O)c1sc(NC(=O)c2ccc(C)cc2)nc1C	185% (active)
COc1ccc(-n2ncc3c(N4CCCc5ccccc54)ncnc32)cc1	209% (active)
COc1ccccc1-c1cc(C(=O)N2CCCCC2)no1	204% (active)
CCOc1ccc2nc(C(=O)N3CCCC(C)C3)sc2c1 (stereo not given)	217% (active)
COc1ccc(-c2csc(-c3cccs3)n2)cc1OC	179% (active)
CN1C(=O)/C(=C/C=C2\SCCN2C)OC1=S	175% (active)
COc1ccc(CS(=O)/C(Cl)=C(/Cl)C(=O)Nc2ccc(OC)nc2)cc1 (stereo not given)	335% (active)
Cc1cccc(N=Nc2c(O)[nH]c3ccc(F)cc23)c1	160% (active)
Cc1cc(Cl)ccc1OCc1nc(-c2ccncc2)no1	165% (active)
Cn1nnc2cc(C(=O)NCCC3=CCCCC3)ccc21	171% (active)
Cc1cc(C)c2nc(NC(=O)C3CCCO3)sc2c1 (stereo not given)	209% (active)
CCC(=O)NC(=Nc1nc2ccccc2s1)NC(=O)CC	216% (active)
CCNc1nc(-c2cc3ccccc3o2)cs1	131% (active)
COc1ccc2nc(SCc3ccccc3)nc(C)c2c1	231% (active)
Clc1ccc(Nc2nc(-c3cccs3)cs2)nc1	289% (active)
CCc1ccc(NC2Nc3cc(C)nn3S2)cc1 (stereo not given)	206% (active)
Cc1noc(C)c1/C=N/Nc1ccc2ccccc2n1	235% (active)
COc1ccc2oc(-c3cccc(NC(=O)CSc4ccc(Cl)cc4)c3)nc2c1	216% (active)
O=C(NCCCn1ccnc1)c1cc(-c2ccccc2)on1	173% (active)
COc1ccc(NC(=O)/C(Cl)=C(/Cl)S(=O)Cc2ccc(C)cc2)cn1 (stereo not given)	324% (active)

test: NF-kB reporter activators, TNF-alpha stimulated, counter-screen for STAT1 activator project, cell-based, HEK293T, luciferase luminescence (AID 1306); conditions: at 5.7 µM, hits give high values, 100% = TNF-alpha with vehicle only;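 note: TNF-alpha given at a submaximal dose yielding about 80% of full reporter signal; values are well signal over median control so 100% means no change and 0% no light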

SMILES	activation (% of control)
COc1ccc2nc(NC(=O)c3ccc(Br)s3)sc2c1	134% (active)
O=C(Nc1ccc2oc(-c3ccccc3F)nc2c1)c1ccco1	137% (active)
O=C(Nc1ccc2c(c1)CCC2)c1ccc(Br)s1	137% (active)
CN(c1ccc(C(=O)NCCC2=CCCCC2)cc1)S(C)(=O)=O	124%
CC1CN/C(=C\C(=O)c2ccc(Br)cc2)C(=O)N1 (stereo not given)	117%
Cc1ccccc1Nc1nc(N)nc(CSc2ccccc2)n1	126%
CCn1c(/C=C/c2ccc([N+](=O)[O-])o2)nc2ccccc2c1=O	156% (active)
Cc1[nH]n(-c2ccccc2)c(=O)c1/C=N/NC(=O)c1ccoc1C	117%
CCOC(=O)/C(C#N)=C/c1ccc(N2CCCCC2)cc1	140% (active)
Cc1ccc(NC(=O)c2csc3c2CCCC3)cc1	140% (active)
COc1ccc(/C=N/Nc2nc3ccccc3o2)cc1OC	133%
COc1ccc(-c2csc(Cc3nc(O)cs3)n2)cc1	150% (active)
Cc1cccc(NC(=O)Nc2ccc3c(c2)OCO3)n1	133% (active)
CC(=O)Nc1cccc(-c2csc(Nc3cccc(C)n3)n2)c1	144% (active)
c1ccc(Nc2nc(-c3ccncc3)cs2)nc1	126%
O=C(c1cc(-c2cccs2)on1)N1CCCCC1	125%
COc1ccc(/C=N/Nc2nc3ccccc3c(=O)[nH]2)cc1	119%
Cc1nn(-c2ccc([N+](=O)[O-])cc2)c(N)c1-c1ccccc1	145% (active)
COc1ccc(-n2nnnc2-c2nc3ccccc3s2)cc1	117%
Cc1ccc(NC(=O)Nc2ccc3oc(C)nc3c2)cc1	128%

SMILES	activation (% of control)
CC(=O)c1sc(NC(=O)c2ccc(C)cc2)nc1C	123%
COc1ccc(-n2ncc3c(N4CCCc5ccccc54)ncnc32)cc1	139% (active)
COc1ccccc1-c1cc(C(=O)N2CCCCC2)no1	137% (active)
CCOc1ccc2nc(C(=O)N3CCCC(C)C3)sc2c1 (stereo not given)	133%
COc1ccc(-c2csc(-c3cccs3)n2)cc1OC	136% (active)
CN1C(=O)/C(=C/C=C2\SCCN2C)OC1=S	132%
COc1ccc(CS(=O)/C(Cl)=C(/Cl)C(=O)Nc2ccc(OC)nc2)cc1 (stereo not given)	67.4%
Cc1cccc(N=Nc2c(O)[nH]c3ccc(F)cc23)c1	135% (active)
Cc1cc(Cl)ccc1OCc1nc(-c2ccncc2)no1	138% (active)
Cn1nnc2cc(C(=O)NCCC3=CCCCC3)ccc21	117%
Cc1cc(C)c2nc(NC(=O)C3CCCO3)sc2c1 (stereo not given)	138% (active)
CCC(=O)NC(=Nc1nc2ccccc2s1)NC(=O)CC	138% (active)
CCNc1nc(-c2cc3ccccc3o2)cs1	121%
COc1ccc2nc(SCc3ccccc3)nc(C)c2c1	141% (active)
Clc1ccc(Nc2nc(-c3cccs3)cs2)nc1	149% (active)
CCc1ccc(NC2Nc3cc(C)nn3S2)cc1 (stereo not given)	141% (active)
Cc1noc(C)c1/C=N/Nc1ccc2ccccc2n1	141% (active)
COc1ccc2oc(-c3cccc(NC(=O)CSc4ccc(Cl)cc4)c3)nc2c1	140% (active)
O=C(NCCCn1ccnc1)c1cc(-c2ccccc2)on1	165% (active)
COc1ccc(NC(=O)/C(Cl)=C(/Cl)S(=O)Cc2ccc(C)cc2)cn1 (stereo not given)	51.5%

Source: PubChem BioAssay
